HTT prom inh = inhibits huntingtin promoter activity | AID 1508623 | 0.93% of 48,000 active | HEK293 HTT promoter firefly luciferase reporter, 24 h | Potency, µM (highest dose often 57.5 µM), without a hit: top-dose activity change, negative = inhibition, usual class: inhibitors; further: nearly all actives have a fitted effect of over 50% in size
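HEK293 luciferase promoter-reporter cells (2,500/well) plated 24 h, then compounds added at up to 57.5 uM final for 24 h at 37 °C. Firefly luminescence by Dual-Glo, normalized to vehicle (0%) and zero RLU (-100%).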
HTT-AS promoter = activates huntingtin-antisense promoter activity; HEK293 HTT-AS promoter firefly luciferase reporter, 24 h; response scale: percent change from vehicle, -100% = no light; Potency, µM (titrated, usually from 57.5 µM), without a hit: at the top dose activity change, positive = activation, hits mostly activators; 0.24% of 48,000 active; further: nearly all actives have a fitted effect of over 55% in size
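HEK293 cells carrying firefly luciferase reporters were seeded at 2,500 per well in Opti-MEM and cultured for 24 h. They were then treated with compounds at up to 57.5 uM final for 24 h at 37 degrees C before Dual-Glo luminescence readout.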
NTMT1 inh = inhibitors of human N-terminal methyltransferase NTMT1; Q9BV86; NTMT1 MTase-Glo SAH luminescence, purified enzyme; Potency, µM (doses to about 114 µM), without a hit: top-dose activity change, negative = inhibition, most hits filed as inhibitors; 2.5% of 59,000 active; AID 1645870;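 further: plate controls were DMSO vehicle for no effect and no enzyme for full effect; nearly all actives have a fitted effect of over 65% in size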
Target sequence (Q9BV86 whole entry, looked up): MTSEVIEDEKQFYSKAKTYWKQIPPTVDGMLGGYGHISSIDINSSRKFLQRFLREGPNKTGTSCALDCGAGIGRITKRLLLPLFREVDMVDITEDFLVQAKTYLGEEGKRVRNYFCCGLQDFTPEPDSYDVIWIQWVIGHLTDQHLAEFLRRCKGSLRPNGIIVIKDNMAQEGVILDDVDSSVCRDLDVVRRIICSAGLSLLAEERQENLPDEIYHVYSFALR
The depositor's hits bear a star; ? = inconclusive; · = not tested or not shown; ! = not confirmed by another sample; [ ] = dose if it differs, or a comment. Shown are actives, neighbours in structure and some others; about 2.4% of the full set was active somewhere. The call rests on the fitted dose curve; in most records, active means well fitted curve in the direction sought with a large enough effect; inconclusive means small, poorly fitted or top-dose-only effect, or another doubt; inactive means no such curve, though single readings can be large; an effect the other way counts as inactive or inconclusive. Potency means the concentration at half of the fitted maximal effect.

SMILES | HTT prom inh | HTT-AS promoter | NTMT1 inh
O=C(Nc1nc(-c2ccccc2)cs1)c1ccccc1S(=O)(=O)Nc1nccs1 | · | · | 14%
CC(C)c1ccc(Cn2ccc3c4c(N)nc(NC5CC5)nc4ccc32)cc1 | -19% | -26% | 25µM*!
COc1ccc(NC(=O)c2ccc(-c3nc(CSc4ccccc4)c(C)o3)cc2)cc1OC | ? | -23% | -5%
Cc1ccc(OCCn2c(CCNC(=O)c3ccc(C(C)(C)C)cc3)nc3ccccc32)cc1 | · | · | 6%[57.5 µM]
O=C(NCCO)c1ccc(-c2nnc(Nc3ccc(OC(F)(F)Cl)cc3)c3ccccc23)cc1 | ? | -49% | 9%
Cc1cccc(Oc2cnc(=O)[nH]c2)c1 | · | · | 3%[57.5 µM]
CCNC(=O)CCC/C=C\C[C@@H]1[C@@H](/C=C/C(O)CCc2ccccc2)[C@@H](O)C[C@@H]1O (stereo not given in full) | · | · | 2%[57.5 µM]
O=C(Cn1nc(-c2cccnc2)ccc1=O)NCCc1ccccc1 | · | · | 9%
C#C[C@]1(O)CC[C@@H]2[C@@H]3CCc4cc(O)ccc4[C@H]3CC[C@@]21C | -25% | -35% | ?
Cc1ccccc1Cn1c(SCc2ccc(C(=O)N3CCCCC3)cc2)nc2ccncc21 | ? | -13% | ?
CC(C)N(CCCNC(=O)Nc1ccc(C(C)(C)C)cc1)C[C@H]1O[C@@H](n2cc(Br)c3c(N)ncnc32)[C@H](O)[C@@H]1O | · | · | 8.9µM*
CCOC(=O)c1ccc(NC(=O)c2c(NCc3cccc(OC)c3OC)sc3c2CCC3)cc1 | 0% | -3% | 56µM*
COc1cc(C2CC(=O)N(Cc3ccc(F)cc3)c3ccccc3S2)cc(OC)c1OC (stereo not given) | 14µM* | -62% | -29%
S=P(c1ccccc1)(c1ccccc1)c1nc(CCCc2ccccc2)n2ccccc12 | · | · | 0%[57.5 µM]
NC(=O)C(CCC(F)(F)F)N(Cc1ccc(-c2ncon2)cc1F)S(=O)(=O)c1ccc(Cl)cc1 (stereo not given) | · | · | 0%[57.5 µM]
CC(CNC(=O)c1cnn(-c2ccc(F)cc2)c1-n1cccc1)c1ccccc1 (stereo not given) | ? | -45% | 79µM*
O=S(=O)(Cc1ccc(Cl)c(Cl)c1)Nc1nnc(-c2ccncc2)s1 | · | · | 14%
O=C1Nc2ccccc2/C1=C\c1ccc(O)cc1 | · | · | -18%
COc1ccccc1C(=O)OCc1cc(=O)n2c(C)csc2n1 | 59% | 11µM* | -18%
Fc1ccc(-c2nc(CCCCSc3nnc(-c4cccc5ccccc45)o3)no2)cc1 | · | · | 4%
Cc1cnc(-c2ccccc2N(C)C)nc1NCc1ccc(-c2cccnc2)cc1 | · | · | -10%
NC(=O)Nc1cc(-c2ccc(CN3CCOCC3)cc2)sc1C(N)=O | 24% | 22µM* | -6%
O=C(Nc1ccc(N2CCC(N3CCCCC3)CC2)c(C(=O)O)c1)c1ccccc1 | -7% | 18% | 50µM*
Cc1cccc(N2CCN(S(=O)(=O)c3cc(C(=O)Nc4ccc(Oc5ccccc5)cc4)ccc3F)CC2)c1C | ? | -30% | -1%
CCc1ccc(CN2CCc3nc(N4CCN(CC)CC4)ncc3C2)cc1 | -24% | -19% | 3%
SMILES | HTT prom inh | HTT-AS promoter | NTMT1 inh
COc1cc(OC)c(NC(=O)Nc2cccc(OCc3cc(=O)n4ccccc4n3)c2)cc1Cl | 14% | 16% | 79µM*
Cc1ccc(CNC(=O)c2ccc3nc(SCc4ccc(F)cc4)[nH]c3c2)cc1 | 22µM* | -87% | ?
Cc1oc2ncnc(N3CCCCC3)c2c1C(=O)Nc1cccc(Cl)c1C | -27% | -21% | 89µM*
CCCN1CCCc2cc(CN(CCCN3CCOCC3)C(=O)Nc3ccc(OCC)cc3)ccc21 | 0% | -12% | -6%
Cc1ccc(CN2CCCn3nc(C(=O)NCc4ccc(OC(C)C)cc4)cc3C2=O)cc1 | 18µM* | -23% | -12%
O=C(O)c1ccccc1-c1noc(-c2ccccc2F)n1 | · | · | 2%
CCCC(=O)N(c1ccc2oc(C)c(C(C)=O)c2c1)S(=O)(=O)c1ccc(C)cc1 | -24% | -29% | 19%
CCc1cc2c(c(OCC(F)(F)F)c(C(=O)NC3CCN(C(=O)CO)CC3)n2C)c(=O)n1CC(=O)c1ccccc1 | · | · | 6%
OC[C@H]1O[C@@H](n2cnc3c(=S)nc[nH]c32)[C@H](O)[C@@H]1O | ? | -57% | 5.6µM*
NCc1ccc(OCCCc2sc(-c3ccc4c(c3)/C(=N/Nc3nc5ccccc5s3)CCC4)nc2C(=O)O)cc1 | · | · | 40µM*!
COc1cccc(C(=O)Nc2ccc(-c3nc4ccc(C)cc4s3)cc2)c1OC | 1% | -3% | 6%
Cc1ccc(NS(=O)(=O)c2ccc3c(c2)C(C(C)C)C(=O)N3)cc1C (stereo not given) | -27% | -5% | ?
